# Source: PubChem BioAssay
# PAFAH2 inh = PAFAH2 enzyme inhibitors, primary screen, biochemical, fluorescence polarization, human; Platelet-activating factor acetylhydrolase 2, cytoplasmic (Homo sapiens), Q99487; recombinant PAFAH2, FP-rhodamine activity probe; inhibition, % at 3.39 µM; actives 0.99% (n = 340,000);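 active = inhibition above the mean over all tested compounds plus 3 SD, cut at about 30% in these data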;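 note: inhibitors block probe labeling of enzyme so polarization drops; 0% = enzyme with DMSO and 100% = wells lacking PAFAH2 protein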
# EBNA-1 inh = EBNA-1 DNA-binding inhibitors, primary screen, biochemical, fluorescence polarization; actives 0.34% (n = 300,000); inhibition, % at 14.8 µM; in the data active = inhibition above about 28%
# PAFAH1B3 FP inh = PAFAH1B3 enzyme inhibitors, primary screen, biochemical, fluorescence polarization, human | AID 492972, 2010 | Platelet-activating factor acetylhydrolase IB subunit alpha1 (Homo sapiens), Q15102 | recombinant PAFAH1B3, FP-rhodamine probe | inhibition, % at 3.39 µM | actives 0.28% (n = 340,000);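 active = inhibition above the screen-wide average of all tested compounds plus 3 SD, cut at about 25% in these data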;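 note: 0% = enzyme with DMSO only and 100% = wells lacking PAFAH1B3 protein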
# Target sequence (Q15102 whole entry, looked up): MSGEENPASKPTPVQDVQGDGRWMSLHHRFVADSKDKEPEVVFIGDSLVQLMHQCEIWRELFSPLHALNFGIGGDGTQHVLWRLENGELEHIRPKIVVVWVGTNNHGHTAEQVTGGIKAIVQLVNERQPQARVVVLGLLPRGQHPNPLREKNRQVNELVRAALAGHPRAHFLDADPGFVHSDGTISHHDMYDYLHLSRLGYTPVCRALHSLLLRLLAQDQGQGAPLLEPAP
# ZTA DNA inh = counter-screen for EBNA-1 inhibitors: inhibitors of Epstein-Barr virus ZTA. P03206. ZTA-DNA binding, fluorescence polarization. inhibition, % at 11 µM. actives 0.15% (n = 320,000). AID 2234; in the data active = inhibition above about 33%
# Target sequence (P03206 whole entry, looked up): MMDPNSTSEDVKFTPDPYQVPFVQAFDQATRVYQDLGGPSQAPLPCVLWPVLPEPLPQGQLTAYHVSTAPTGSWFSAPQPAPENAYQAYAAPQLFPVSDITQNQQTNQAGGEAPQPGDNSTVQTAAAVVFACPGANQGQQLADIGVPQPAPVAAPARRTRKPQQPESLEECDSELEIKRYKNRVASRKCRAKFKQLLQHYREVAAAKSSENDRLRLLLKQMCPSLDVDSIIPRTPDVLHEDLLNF
# rCAG binder = binders of r(CAG) RNA repeats, primary screen, biochemical, fluorescence | r(CAG) RNA repeat, TO-PRO-1 dye displacement fluorescence | inhibition, % at 3 µM | actives 1.3% (n = 370,000);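 active = inhibition above the plate cutoff, the mean of all test compounds on that plate plus 3 SD, cut at about 35% in these data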;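 note: 0% = DMSO alone and 100% = 100 µM mitoxantrone as full dye displacement; higher means more dye released from RNA so lower well fluorescence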
# PAFAH1B2 FP inh = PAFAH1B2 enzyme inhibitors, primary screen, biochemical, fluorescence polarization, human; Platelet-activating factor acetylhydrolase IB subunit alpha2 (Homo sapiens), P68402; recombinant PAFAH1B2, FP-rhodamine activity probe; inhibition, % at 3.39 µM; actives 1.2% (n = 340,000); AID 492953, 2010;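 active = inhibition above the mean of all tested compounds plus 3 SD, cut at about 24% in these data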;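 note: 0% = enzyme with DMSO and 100% = wells lacking PAFAH1B2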
# PAFAH2 FP conf = PAFAH2 enzyme inhibitors, confirmation, biochemical, fluorescence polarization, human; shares compounds with PAFAH2 inh; recombinant PAFAH2, FP-rhodamine activity probe; inhibition, % at 3.39 µM; actives 65% (n = 2,300); AID 493030, 2011;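 active = mean inhibition over three repeats above a set limit taken from the earlier primary screen, cut at about 30% in these data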;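 note: inhibitor blocks binding of rhodamine activity probe so polarization falls; 0% = enzyme with DMSO and 100% = wells lacking PAFAH2 protein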
# Starred values were filed as active, the others as inactive; . = no result given. Only some compounds are listed: those with a hit (about 2.9% of all), similar ones and a draw of the others.
SMILES,PAFAH2 inh,EBNA-1 inh,PAFAH1B3 FP inh,ZTA DNA inh,rCAG binder,PAFAH1B2 FP inh,PAFAH2 FP conf
COC(=O)[C@]12C[C@H](CC(=O)NCc3cccc(C(F)(F)F)c3)C(=O)N(CCC3=CCCCC3)C1=C[C@H](C(C)C)O[C@@H]2C1CC1,.,.,.,.,4,.,.
Cc1ccc(S(=O)(=O)N2CCCCC2)cc1NC(=O)COC(=O)C1=COCCO1,50*,5,4,-3,-2,5,40*
Cc1c(Cl)cnc(NC(=O)COC(=O)/C=C/c2ccco2)c1Cl,34*,.,-1,.,14,3,22
C=CCNC(=O)CN(C(=O)Cc1ccc(Cl)cc1)c1cccc(Br)c1,.,.,.,.,2,.,.
CCS(=O)c1ccccc1C(=O)OCC(=O)Nc1ccc2ccccc2c1 (stereo unspecified),70*,.,11,.,4,0,67*
C[C@@H]1O[C@@H](O[C@H]2[C@H](O)[C@@H](O)[C@H](Oc3c(-c4ccc(O)c(O)c4)oc4cc(O)cc(O)c4c3=O)O[C@@H]2CO)[C@H](O)[C@H](O)[C@H]1O,-2,.,9,5,2,2,.
CCCOc1ccc2c3c(c(=O)oc2c1OCCC)CCCC3,35*,-4,-7,-4,-2,0,19
CCC(=O)Nc1cccc(-c2nc3ncccc3o2)c1C,-2,-8,5,5,-2,2,.
Cc1cccc(OCCCN2CCC(C(O)(c3ccccc3)c3ccccc3)CC2)c1,.,.,.,.,0,.,.
Cc1ccc(C)c(NC(=O)COC(=O)c2cccc(S(=O)(=O)N3CCCC3)c2)c1,.,.,.,.,2,.,.
CCCCOc1cccc(C(=O)NCCc2ccccc2-c2ccccc2CCC(=O)NCc2ccccc2)c1,.,.,.,.,1,.,.
COC(=O)C(NC(C)=O)(Nc1ccc(C)cn1)C(F)(F)F (stereo unspecified),-2,6,5,-1,-3,-1,.
O=C1/C(=C/c2ccccn2)SC(=S)N1Nc1ncc(C(F)(F)F)cc1Cl,37*,.,11,.,8,19,18
CCCCOCC1CN(CCCC)S(=O)(=O)c2c(F)cccc2O1 (stereo unspecified),.,.,.,.,0,.,.
CCN(CC)C(=O)CC[C@@H]1CC[C@]2(CCCN(C(=O)C3CCCCC3)C2)O1,.,.,.,.,-2,.,.
Cc1ccc(/C=C2/SC(=S)N(CCCC(=O)Nc3cc([N+](=O)[O-])ccc3O)C2=O)cc1,32*,1,9,-5,1,4,16
Cc1ccc(NCc2nnc(SCC(N)=O)o2)c(C)c1,4,8,6,-7,1,1,.
N/C(CS(=O)(=O)c1ccccc1)=N\OC(=O)c1ccc(F)cc1,52*,-5,5,1,-4,3,40*
O=C(COC(=O)c1ccc(O)cc1)Nc1cc(C(F)(F)F)ccc1Cl,55*,-8,5,-5,1,13,40*
O=C(COC(=O)c1ccccc1C(=O)N1CCN(c2ccccc2)CC1)Nc1ccc(F)cc1,74*,-2,-1,4,-13,2,60*
CCCN1CCS(=O)(=O)N(Cc2cn(CC(=O)OCC)nn2)C(C(=O)OC)C1 (stereo unspecified),.,.,.,.,-1,.,.
O=C(c1ccccc1)c1ccc(O)c(O)c1O,38*,.,21,.,15,9,42*
CC(C)C(=O)NC(=O)COC(=O)/C=C/c1cccs1,53*,11,7,7,-5,2,42*
CC(=O)N(/N=C1\Sc2ccccc2C1=O)c1ccc(C)cc1C,-5,-4,22,11,-2,1,.
O=S(=O)(Nc1nc2ccccc2nc1N1CCc2ccccc2C1)c1ccc(Br)cc1,5,5,3,21,13,-1,.
SMILES,PAFAH2 inh,EBNA-1 inh,PAFAH1B3 FP inh,ZTA DNA inh,rCAG binder,PAFAH1B2 FP inh,PAFAH2 FP conf
O=C(CSc1nc2ccsc2c(=O)n1CC1CCC(C(=O)O)CC1)c1ccc(F)cc1 (stereo unspecified),6,-5,3,-3,1,5,.
CCOC(=O)/C=C/C(=O)OCC(=O)Nc1ccc(C)cc1,.,-11,.,-11,-1,.,.
Cc1noc(C)c1COc1ccc(C(=O)OCC(=O)Nc2cccc(S(=O)(=O)N3CCOCC3)c2)cc1,72*,-1,-1,12,8,1,65*
COC(=O)c1ccc(-c2ccc3c(c2)[C@]2(CCC[C@@H](OCc4ccccc4)[C@@H]2NC(=O)CCc2ccccc2)C(=O)N3Cc2ccccc2)cc1,.,.,.,.,9,.,.
CN(c1ccccc1)S(=O)(=O)c1cccc(NC(=O)CSc2nncs2)c1,0,-3,1,-5,6,5,.
CC(CO)NS(=O)(=O)c1cc(Cl)ccc1F (stereo unspecified),.,.,.,.,-1,.,.
COc1cc(NC(=O)COC(=O)c2ccccc2SCC(=O)N2CCCC2)cc(OC)c1,42*,1,4,-14,0,8,24
Cc1cccc(/C(N)=N/OC(=O)Cc2cccc3ccccc23)c1,1,3,0,-13,0,-2,.
Cc1ccccc1C(=O)O/N=C1\CCS(=O)(=O)c2sccc21,68*,-2,-9,-11,-2,12,68*
CC1CN(C(=O)COC(=O)/C=C/c2ccc(C(F)(F)F)cc2)CC(C)O1 (stereo unspecified),-6,.,4,13,-4,-2,.
Cc1ccccc1-c1cc2nc(-c3ccc([N+](=O)[O-])cc3)cc(=O)n2[nH]1,10,1,10,-3,4,4,.
NS(=O)(=O)c1ccc(CNC(=O)c2ccccc2SCC(=O)N2CCCC2)cc1,2,-6,-4,-10,2,1,.
Cc1ccc(NC(=O)COC(=O)c2cccc(S(=O)(=O)N3CCCCCC3)c2)cc1,.,.,.,.,3,.,.
O=C1NC[C@H](CCCCN2C[C@H](Cc3ccccc3)N(CCc3ccc(O)cc3)C(=O)C2=O)N(CCc2ccccc2)C1=O,.,.,.,.,1,.,.
COc1ccc(-c2nc3ccc(C)cc3c(=O)o2)cc1OC,43*,-5,-2,6,0,-5,42*
Cc1ccc(/C=C/C(=O)OCC(=O)Nc2cccc(S(=O)(=O)N(C)C)c2)o1,67*,6,-1,-1,9,3,39*
COC(=O)[C@]12C[C@H](CC(=O)NCc3cccs3)C(=O)N(CCC3=CCCCC3)C1=C[C@H](C(C)(C)C)O[C@@H]2C,.,.,.,.,1,.,.
Cc1ccc(NC(=O)COC(=O)c2ccc3c(c2)OCCO3)cc1S(=O)(=O)N1CCOCC1,81*,2,4,-1,5,-2,74*
Cc1ccc2nc(NC(=O)CCNS(=O)(=O)c3cccs3)sc2c1,3,5,2,3,9,8,.
CCN(CC)C(=O)CSc1nc2c(sc(=S)n2-c2ccccc2OC)c(=O)n1-c1ccccc1,38*,-18,-2,-14,-1,1,9
Cc1cc(-c2nc3ccccc3c(=O)o2)ccc1[N+](=O)[O-],70*,-27,9,-31,11,3,70*
